# From PubChem BioAssay AID2685 (National Center for Advancing Translational Sciences (NCATS), 2010)
# In all, about 320,000 compounds went through this assay and about 2,100 (0.66%) were called active. Not shown: some 53% with an inconclusive outcome. Calls come from the whole dose curve; as a rule, active = well fitted inhibition curve with a large enough effect in the signal ratio, with a control signal flat (not every such curve was filed as active); inconclusive = small, poorly fitted or top-dose-only effect, or effect the other way, or a change in a side signal; inactive = flat fitted curve, though single readings scatter; the % refers to the signal ratio. For the sample, actives were picked, then their nearest neighbours and some compounds at random.
# Test: qHTS Assay for Lipid Storage Modulators in Drosophila S3 Cells;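 for cell number change: cells counted by Cell Tracker Red CMTPX staining in the red channel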
# Conditions: BODIPY lipid droplet fluorescence, 18-24 h, cells fed with added oleic acid; cell number change: measured here: cell count max response; series mostly up to 46.1 µM
# Outline: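 Drosophila S3 cells got compounds at several concentrations plus oleic acid (400 uM solution). Laser-scanning cytometry with 488 nm excitation read lipid droplets at 500-530 nm and cells at 575-640 nm. Percent activity was relative to 20 uM Triacsin C.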
# Potency is the fitted concentration of half-maximal effect.
Structure (SMILES),Potency,cell number change [%]
Cc1c(OCC(=O)NCCCN2CCOCC2)ccc2c3c(c(=O)oc12)CCC3,inactive,-21.2
CC(C)CNC(=O)CC1Nc2ccccc2NC1=O (centres undefined),10.3 µM (active),-19.4
Cc1ccc[n+](CC(=O)N2CCCc3ccccc32)c1,inactive,-16.8
COCCCn1c(C(=O)N2CC(C)OC(C)C2)cc2c(=O)n3cccc(C)c3nc21 (centres undefined),inactive,0.298
CCN(CC)CCCn1c(=S)[nH]c2cc(C(=O)OC)ccc2c1=O,3.66 µM (active),12.4
CC(C)=CCN1CCN(Cc2cnc(N3CCOCC3)s2)CC1CCO (centres undefined),13 µM (active),-26.5
COc1ccc(-c2cc(CNC(C)=O)on2)cc1,inactive,0.804
COc1ccccc1/C=C/c1onc(C)c1S(=O)(=O)N1CCC(C(=O)NC2CCCCCC2)CC1,inactive,-0.659
CCC(C)N1CCNCC1 (centres undefined),inactive,2.58
O=C1CN(C(=O)/C=C/c2cc(Br)ccc2F)CCN1,inactive,13.8
CC(C#N)Sc1nnc(-c2ccccc2F)n1C1CC1 (centres undefined),inactive,7.26
Cc1ccc(CNC(=O)C2(C)Oc3ccccc3NC2=O)cc1 (centres undefined),inactive,-6.1
COc1cccc(/C=C/C(=O)OCC(=O)c2c[nH]c3ccccc23)c1,9.2 µM (active),-14.3
Cc1c(OC(C)C(=O)NCc2ccncc2)ccc2c3c(c(=O)oc12)CCC3 (centres undefined),inactive,-1.18
Cc1c(NC(=O)COc2cccc(F)c2)c(=O)n(-c2ccccc2)n1C,inactive,-5.04
COC(=O)C(C)N(C(=O)c1cccc(Cl)c1)c1c(C)cccc1C (centres undefined),inactive,–

Structure (SMILES),Potency,cell number change [%]
COc1ccc(C2/C(=C(\O)c3ccc(OC)c(Cl)c3)C(=O)C(=O)N2CCN(C)C)cc1 (centres undefined),inactive,7.61
COC(=O)C1=C(C)N=C2SC(C#N)=C(N)N2C1c1cccc(OC)c1 (centres undefined),inactive,-6.05
Cc1cc(C)cc(NC(=O)CCCN2C(=O)C(c3ccccc3)Oc3cccnc32)c1 (centres undefined),-12%,–
CCN(CC)S(=O)(=O)c1cccc2cccnc12,7.31 µM (active),-17.9
C(=N\Nc1nc2ccccc2[nH]1)/c1ccccc1,inactive,-28.7
COc1ccc(NS(=O)(=O)c2ccc(C)c(C(=O)N3CC(C)OC(C)C3)c2)cc1 (centres undefined),inactive,23.9
CCc1c(C)nc(N2CCN(c3ccccc3F)CC2)[nH]c1=O,inactive,15.2
O=C(c1ccc(CS(=O)c2cccc(Cl)c2)o1)N1CCOCC1 (centres undefined),inactive,-42.8
Cc1ccc(SCc2nc3ccccc3n2CC(=O)Nc2ccc(Cl)cc2)cc1,11.6 µM (active),-17.3
O=C(CCc1nnc2n(Cc3ccc(F)cc3)c(=O)c3ccccc3n12)N1CCN(c2ccccn2)CC1,13 µM (active),-18.8
CCN(CC(=O)Nc1ccc(NC(C)=O)cc1)C(=O)CSc1ncnc2sc(C)c(C)c12,inactive,–
CCCN1CCC(N2CCCC(C(=O)O)C2)CC1 (centres undefined),inactive,9.47
Cc1ccc(S(=O)(=O)Cc2cc(F)c([N+](=O)[O-])cc2[N+](=O)[O-])cc1,0.411 µM (active),20.1
CN=Cc1nc(-c2ccccc2)oc1O,inactive,3.36
COCCNc1nnc(Cc2ccc(Cl)cc2)c(=O)[nH]1,inactive,-0.278
